Experimental data reported in PubChem BioAssay (NCI).
The panel holds about 83,000 compounds, 20% with a hit somewhere; the sample as a whole holds those more often.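 Treatment: one concentration, 48 hours, 96-well format. Scoring: percent growth, with anything below 10 considered active.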 Values without a mark were called inactive. Active and inactive are the calls of the source.

System: MDA-MB-468 breast
Experiment: NCI-60 one-dose screen, 48 h (100 = growth as untreated, 0 = no growth, -100 = all killed)
Details: 10 µM unless noted

SMILES | growth
C=CCN=c1sc(-c2ccc3ccccc3c2)cn1NC(=O)c1cc2ccc1CCc1ccc(cc1)CC2 | 39.1%
OCCNc1nc(Nc2ccc(Cl)c(Cl)c2)nc2ccccc12 | -10.6% (active)
Nc1n[nH]c2cccc(C#Cc3cccc(NC(=O)c4ccc(N5CCOCC5)c(C(F)(F)F)c4)c3)c12 | 21.8%
Cc1cccc(C)c1NC(=O)CSC(=S)N1CCCCC1 | 110%
O=C1/C(=C/c2cc(F)cc(F)c2)Cc2cc3c(cc21)OCO3 | 8.61% (active)
N=C1N=C(N)CS1 | 103%
O=C(NCc1ccco1)C1CN(c2ccc(Cl)cc2)N(c2ccc(Cl)cc2)C1=O (stereo not given) | 42.4%
O=C(c1ccc(Br)cc1)C(Br)C(c1ccc(Cl)cc1)C(c1ccccc1)[N+](=O)[O-] (stereo not given) | 80.7%
CC1CC(O)CC(C)(C)C1.CC1CC(O)CC(C)(C)C1.CC1CC(O)CC(C)(C)C1.CC1CC(O)CC(C)(C)C1.[Ti] (stereo not given) | 115%
NC(=O)c1ccc[n+](Cc2ccc(Cl)cc2Cl)c1 | 101%
COc1ccc(/C=N/NC(=O)c2[nH]c3ccc(Br)cc3c2-c2ccccc2)o1 | 13%
O=C(CSc1nc2sc3c(c2c(=O)n1Cc1ccccc1)CCCC3)N1CCN(c2ccccc2)CC1 | 106%
CN(C)/N=C/c1ccccc1O | 97.8%
CCCC(=O)CC(C)=O.CCCC(=O)CC(C)=O.[Cu] | 107%
Cc1ccc2nc3ccccc3c(NCc3ccc(Cl)cc3)c2c1 | -21.7% (active)
O=C(CCCCCCCCC(=O)Nc1cccc(C2=NCCN2)c1)Nc1cccc(C2=NCCN2)c1 | 118%
Cn1ccnc1C(=O)/C=C/c1ccc(C(=O)Nc2ccccc2F)cc1 | 22.3%
O=C1Nc2ccc(F)cc2/C1=C\C(=O)c1ccc(NS(=O)(=O)c2ccccc2)cc1 | 90.3%
COc1ccc(/C=C/C(=O)c2cc(OC)c(OC)c(OC)c2)cc1OCc1cn(Cc2ccc(F)cc2)nn1 | 25.2%
CN(C)CCOc1ccc(-c2nc3sccn3c2-c2ccnc(S(C)(=O)=O)n2)cc1 | 98.8%

SMILES | growth
C[C@@H]1CN(Cc2ccc(/C=C/c3n[nH]c4ccc5nc(-c6cn[nH]c6C(F)(F)F)c6c(c5c34)CCCC6)cc2)C[C@H](C)O1 | 76.9%
C=CCN(CC#N)CC=C | 101%
COc1ccc(N2C(=O)c3cc(Cl)ccc3NC2SCc2ccccc2)cc1 (stereo not given) | 98.1%
COc1cc(NC(=O)C#Cc2ccccc2)c(OC)cc1Cl | 70.9%
CC1=CC(=O)OC1C/C=C(\C)CCC1[C@@]2(C)CCC[C@@](C)(C(=O)O)C2CC[C@@]1(C)O (stereo not given in full) | 102%
Cc1cnc(Nc2ccc(OCCN3CCCC3)cc2)nc1NCc1ccco1 | 80.8%
CCCCCC(=O)OCc1ccc(Cl)c(Cl)c1 | 123%
C#CCNC(=O)CC[C@@H](C)[C@H]1CC[C@H]2[C@@H]3CC[C@@H]4CC(=O)CC[C@]4(C)[C@H]3CC[C@]12C | -19.7% [100 µM] (active)
O=S(=O)(NCCNc1nccc(-c2c(-c3cccc(F)c3)nc3sccn23)n1)c1ccccc1 | 43.6%
CCOC(=O)c1cc(C(=O)c2ccc(OC)c(OC)c2)n2ccncc12 | 99.5%
CCCCCCC(=O)C(C)C | 98.8%
O=c1ccc(N=Nc2ccccc2)ccc1Cl | -51.2% (active)
NS(=O)(=O)c1ccc(Nc2nc(Nc3ccccc3)nc3nnc(SCC(=O)NC4CCCCC4)n23)cc1 | 104%
COc1ccccc1CNc1nc(N)nc2[nH]c3ccc(O)cc3c12 | 45.2%
C#C[C@]1(O)CC[C@H]2[C@@H]3CC=C4c5sc(Nc6cc(Cl)ccn6)nc5CC[C@]4(C)[C@H]3CC[C@@]21C | 28.6%
COc1ccc(/C=C/c2cccc[n+]2C)cc1 | 73.8%
COc1ccc(Cn2c(Br)c3c(c2-c2cc(OC)c(OC)c(OC)c2)CCc2sc(N)nc2-3)cc1 | 16.3%
Cc1cccc2c1O/C(=C\c1ncc([N+](=O)[O-])n1C)C2=O | -12.6% (active)
CCN1C(=O)/C(=c2\sc3n(c2=O)NC2C(N=3)N(CC)C(=O)N2CC)c2ccccc21 (stereo not given) | 27%
Cc1ccc(-n2cc(/C=C/C(=O)c3ccc(S(C)(=O)=O)cc3)c(-c3ccc(S(C)(=O)=O)cc3)n2)cc1 | 106%
